High-throughput results as filed in PubChem BioAssay.
Sampled rows, rich in hits. Any-hit rate of the full collection: about 2.5%.
LGR2 antag: inhibitors of bursicon-induced LGR2 CRE-luciferase signal, primary screen, cell-based, HEK293, CRE-luciferase reporter, bursicon stimulation. Drosophila bursicon receptor LGR2 (rickets). bursicon-stimulated, 4 h. inhibition, % at 9.99 µM. actives 0.35% (n = 380,000);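 active = drop in luminescence signal, shown as inhibition above about 50% in the replicate tests, limit read from the data, passing the limit was not always enough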;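 also: agonist challenge used bursicon conditioned medium at about half maximal strength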
EWS-Fli block: EWS/Fli-driven NR0B1 reporter inhibitors, primary screen, A673 cells, NR0B1 luciferase, luminescence, MLPCN library. viability-normalised. inhibition, % at 12.6 µM. actives 0.67% (n = 350,000). AID 651661, 2012;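 active = mean inhibition of at least 50% after viability correction, with every replicate also passing that limit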;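 also: firefly luciferase signal divided by Alamar Blue viability fluorescence both relative to DMSO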
LMP1 NFkB inh: EBV LMP1-driven NF-kappaB luciferase reporter inhibitors, primary screen, cell-based, luminescence, single point | inhibition, % at 12.5 µM | AID 504558, 2011 | LMP1-induced NF-kappaB luciferase reporter cells | actives 0.69% (n = 350,000); in the data active = inhibition above about 41%;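 also: 0% = neutral control wells and 100% = reference inhibitor control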
TWEAK Fn14 block: inhibitors of TWEAK-Fn14 signaling, primary screen, luciferase reporter cells, uHTS; TWEAK-stimulated Fn14 reporter cells, luciferase luminescence, 8 h; inhibition, % at 10 µM; actives 2% (n = 360,000); in the data active = inhibition above about 50%
TROY signal inh: inhibitors of TROY-driven NF-kB signaling, primary screen, Q293 LMP1-TROYcd cells, NF-kB luciferase, uHTS. AID 1347056, 2019. inhibition, % at 10 µM. actives 0.98% (n = 360,000). Q293 LMP1-TROYcd NF-kB luciferase reporter, 4 h;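 active = compounds whose plate-normalised and pattern-corrected inhibition of the luciferase reporter signal at the single screening dose is 50% or more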
The depositor's hits bear a star.

O=C(Cc1ccncc1)Nc1ccc2c(c1)[C@@H]1C[C@H](CC(=O)N3CCOCC3)O[C@@H](CO)[C@@H]1O2 was read as LGR2 antag -1 and EWS-Fli block 17.
For N#C[C@@H]1[C@@H](c2ccccc2-c2cccc(F)c2)[C@@H](CO)N1C(=O)C1CCC1 the results were LGR2 antag -1 and EWS-Fli block -11.
For C[C@@H]1CN([C@H](C)CO)C(=O)c2cc(NC(=O)CCCCCC(=O)Nc3ccccc3N)ccc2O[C@H]1CN(C)S(=O)(=O)c1ccc(F)cc1 the results were LGR2 antag 18 and EWS-Fli block -4.
`Cc1c(C)n(Cc2ccccc2)c2ncnc(Cl)c12` gave LGR2 antag 8, EWS-Fli block 24, LMP1 NFkB inh 29, TWEAK Fn14 block 65* and TROY signal inh 38.
`Fc1nc(F)c(F)c(NCCCNc2c(F)c(F)nc(F)c2F)c1F` gave LGR2 antag 9, EWS-Fli block -3, LMP1 NFkB inh -3, TWEAK Fn14 block 10 and TROY signal inh 50*.
`O=C(Nc1ccccc1)N1CCNCC1` gave LGR2 antag 20, EWS-Fli block -1, LMP1 NFkB inh -2, TWEAK Fn14 block 8 and TROY signal inh 90*.
`COc1ccc2nc(NC(=O)CSc3nc4ccccc4o3)sc2c1` gave LMP1 NFkB inh -8, TWEAK Fn14 block 35 and TROY signal inh 68*.
CN1C2=CC=CC=CC2=[N+](C)C12C([N+](=O)[O-])=CC(=[N+]([O-])[O-])C=C2[N+](=O)[O-] (configuration not stated) was read as LGR2 antag 11, EWS-Fli block 20, LMP1 NFkB inh -50, TWEAK Fn14 block 61* and TROY signal inh -20.
For CC(=O)N(C)c1ccc(OCC(O)Cn2c(C)nc3ccccc32)cc1 (configuration not stated) the results were LGR2 antag -14, EWS-Fli block 14, LMP1 NFkB inh 7, TWEAK Fn14 block 17 and TROY signal inh 7.
For CC(=O)n1c2c(c3ccccc31)OC(N)=C(C#N)C2c1ccc(C(C)C)cc1 (configuration not stated) the results were LGR2 antag 18, EWS-Fli block -19, LMP1 NFkB inh -13, TWEAK Fn14 block 89* and TROY signal inh 79*.
O=S(=O)(Nc1cc(Sc2cccc3cccnc23)c(O)c2ccccc12)c1ccc(F)cc1 was read as EWS-Fli block 12.
For COCc1cn(CC[C@H]2CC[C@@H](NC(=O)Nc3ccc4c(c3)OCO4)[C@H](CO)O2)nn1 the results were LGR2 antag -10 and EWS-Fli block -3.
C[C@@H](NC(=O)C[C@@H]1C[C@@H]2c3cc(NC(=O)C4CCC4)ccc3O[C@@H]2[C@H](CO)O1)c1ccccc1 was read as LGR2 antag -3 and EWS-Fli block 9.
`O=C(NC1Cc2ccccc2C1)[C@@H]1[C@@H](CO)[C@@H]2Cn3c(cccc3=O)[C@H]1N2Cc1ccccc1F` gave LGR2 antag -6 and EWS-Fli block 3.
C[C@@H]1CN([C@@H](C)CO)S(=O)(=O)c2ccc(C#CC(C)(C)O)cc2O[C@@H]1CN(C)C was read as LGR2 antag -20 and EWS-Fli block -7.
CO[C@H]1CN(C)C(=O)c2cc(NC(=O)c3cccc(Oc4ccccc4)c3)ccc2OC[C@H](C)NC[C@H]1C was read as LGR2 antag 4 and EWS-Fli block 20.
For CC(C)NC(=O)N1CCCCN2[C@@H](CO)[C@H](c3ccc(C#Cc4ccccc4)cc3)[C@@H]2C1 the results were LGR2 antag -14 and EWS-Fli block 0.
Screening CCN1C(=O)/C(=C\c2nc3ccccc3c(=O)n2-c2ccccc2)c2ccccc21 returned LGR2 antag 30, EWS-Fli block 22, LMP1 NFkB inh 11, TWEAK Fn14 block 57* and TROY signal inh 26.
CCOc1cc(-c2c(C#N)c(N)nc3c2CCCC3C)ccc1O (configuration not stated) was read as LMP1 NFkB inh 2, TWEAK Fn14 block 26 and TROY signal inh 16.
For COc1ccc(-c2cn3nc4c(nc3n2)CCCC4)cc1 the results were LGR2 antag 46, LMP1 NFkB inh 62*, TWEAK Fn14 block -18 and TROY signal inh 25.
Screening COc1cc(/C=C2\SC(=O)N(Cc3ccc(F)cc3)C2=O)cc([N+](=O)[O-])c1O returned LGR2 antag 4, EWS-Fli block 5, LMP1 NFkB inh 0, TWEAK Fn14 block 43 and TROY signal inh 22.
Screening COc1ccc(C(NC(C)=O)c2cc(Cl)c3cccnc3c2O)cc1 (configuration not stated) returned LGR2 antag 21, EWS-Fli block 9, LMP1 NFkB inh 42*, TWEAK Fn14 block 30 and TROY signal inh 23.
Screening Nc1ccc(-c2nnn(Cc3ccccc3)n2)cc1 returned LGR2 antag -61, EWS-Fli block -78, LMP1 NFkB inh -10, TWEAK Fn14 block 65* and TROY signal inh -38.
`Cn1c(=O)cc(SCC(=O)NCc2ccco2)c2ccccc21` gave LMP1 NFkB inh 3, TWEAK Fn14 block 7 and TROY signal inh -2.
`CO[C@H]1CN(C)C(=O)c2ccc(NC(C)=O)cc2OC[C@@H](C)N(Cc2ccncc2)C[C@H]1C` gave LGR2 antag 2 and EWS-Fli block -2.
CC1(c2ccccc2)CC(C)(C)N2C(=O)/C(=C3\SC(=S)NC3=O)c3cccc1c32 (configuration not stated) was read as LGR2 antag 10, LMP1 NFkB inh 10, TWEAK Fn14 block 70* and TROY signal inh 61*.
Screening NC(=O)c1c(NC(=O)c2ccco2)sc2c1CCC2 returned LMP1 NFkB inh -58, TWEAK Fn14 block 18 and TROY signal inh -35.
COc1ccc(/C=C/C(=O)OCC(=O)NCc2ccco2)cc1OC was read as LGR2 antag -8, EWS-Fli block 1, LMP1 NFkB inh 56*, TWEAK Fn14 block 17 and TROY signal inh 13.
Cc1nc(SCC(=O)N2CCOCC2)c2c(C)c(C)sc2n1 was read as LGR2 antag 7, EWS-Fli block -4, LMP1 NFkB inh -8, TWEAK Fn14 block 1 and TROY signal inh -40.
COc1ccc2nc(NN=C(C)c3ccccn3)cc(C)c2c1 was read as EWS-Fli block 33, LMP1 NFkB inh 79*, TWEAK Fn14 block 26 and TROY signal inh -51.
C[C@@H]1ON(C)[C@H]2C[C@H]3c4[nH]c5ccc(-c6ccc7c(c6)OCO7)cc5c4CCN3C[C@@H]12 was read as LGR2 antag -20, EWS-Fli block 6, LMP1 NFkB inh -20, TWEAK Fn14 block 85* and TROY signal inh 30.
`CC(=NNc1nc2ccccc2o1)c1ncccn1` gave LGR2 antag 4, EWS-Fli block -1, LMP1 NFkB inh 58*, TWEAK Fn14 block 103* and TROY signal inh 15.
